Measurements from PubChem BioAssay (NCATS).
Records with an inconclusive call do not appear. The source made the active and inactive calls. Unless noted, calls follow the shape of the dose curve; as a rule, active = well fitted curve in either direction with a large enough effect (not every such curve was filed as active); inconclusive = small, poorly fitted or top-dose-only effect, or another doubt; inactive = flat fitted curve, though single readings scatter.

Experiments:
[1] = target: Lysosomal acid glucosylceramidase (Homo sapiens) (UniProt P04062); assay: Glucocerebrosidase-p2 (AID 348; in the data active = potency below about 10 µM; also: potency is read from the fitted curve at half-maximal effect); conditions: purified GBA, blue fluorogenic substrate, 40 min
Method in brief: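 Compounds titrated from 0.6 nM upwards against 0.2 nM enzyme in pH 5.9 citric acid/KH2PO4, taurocholate, tween-20; blue fluorogenic substrate 80 uM, 40 min room temperature, stopped and read Ex 365/Em 440 for AC50.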

[2] = AP1 Signaling Pathway (AID 357); conditions: ME-180 AP-1-bla reporter, EGF-induced, beta-lactamase ratio, 5 h; at 7.69 µM (top of the series) unless noted;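 also: ME-180 reporter cells stimulated with EGF at its EC50 level; % is scaled to controls: 0 for no effect and ±100 for the full control effect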
Method in brief: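 Read-out was the 460nm/530nm emission ratio (excitation 405nm) after CCF4 loading for 2.5 hours at room temperature. Cells carried an AP-1-driven beta-lactamase reporter, were stimulated with EC50 EGF plus compound for 5 hours, and AC50 values came from titrations.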

[3] = target: Cytochrome P450 1A2 (Homo sapiens) (UniProt P05177); assay: p450-cyp1a2 (AID 410; calls by dose curve; also: potency is read from the fitted curve at half-maximal effect;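 as to activity change, negative = inhibition: -100% = full effect of reference inhibitor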); conditions: recombinant CYP1A2, luciferin-ME demethylation, luminescence; series mostly up to 11.4 µM
Method in brief: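 20nM CYP1A2 with 100uM Luciferin-ME (at Km) in 100mM KPO4; compound preincubated 10 min, NADPH regeneration added, 60 min at room temperature. Luciferin quantified by luminescence after detection reagent; normalized to 57 uM furafylline.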

[4] = NFAT Signaling Pathway (AID 444); conditions: Jurkat NFAT-bla M1, carbachol, beta-lactamase ratio, 5 h; at 7.69 µM (top of the series) unless noted;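 also: carbachol stimulus at about its EC50 of 1 µM final; % is scaled to controls: 0 for no effect and ±100 for the full control effect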
Method in brief: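 Jurkat cells with NFAT-driven β-lactamase reporter and co-expressed M1 receptor, stimulated with carbachol (final 1 uM, ~EC50), compound titration, 5 h at 37 °C. CCF4 loaded 1 h at RT; 460/530 nm ratio gave %activity and AC50.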

[5] = target: Mitogen-activated protein kinase 10 (Mus musculus) (UniProt Q61831); assay: JNK3 AlphaScreen Assay (AID 530); conditions: JNK3 lysate, c-Jun phosphorylation; series mostly up to 11.4 µM;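 also: kinase came from lysate of stimulated human HepG2 cells; signal reports phosphorylation of biotinylated GST-cJun 1-79 at Ser73 with 10 µM ATP; % is scaled to controls: 0 for no effect and ±100 for the full control effect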
Method in brief: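 Pre-activated (IL-1β/TNFα) JNK3 in HepG2 lysates phosphorylates biotin-GST-cJun(1-79), 10 uM ATP; anti-phospho-cJun(Ser73) AlphaScreen read at room temperature, pH 7.6 Tris buffer. Compounds pre-incubated 15 min as titrations.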

[6] = target: 3',5'-cyclic-AMP phosphodiesterase 4B (Homo sapiens) (UniProt Q07343); assay: qHTS Assay for Inhibitors of PDE-IV (AID 607; active = well fitted activation curve with a large enough effect in the main read-out, with a control signal flat, not every such curve was filed as active; also: % of control where 0% means no effect); conditions: HEK293 ACTOne CNG channel cells, membrane potential fluorescence; series mostly up to 22.9 µM
Method in brief: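 ACTOne HEK293 cells carry a modified cAMP-gated CNG channel and express endogenous PDE4; plated 1000 cells/well, compounds up to 22.9 uM final. Membrane-potential dye fluorescence (ex 535/em 590) was read; parental cells received 10 uM forskolin + 100 uM RO 20-1724.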

[7] = target: ATP-dependent 6-phosphofructokinase (Trypanosoma brucei brucei) (UniProt O15648); assay: qHTS Assay to Find Inhibitors of T. brucei phosphofructokinase: hit validation (AID 492961; active = well fitted curve in the direction sought with a large enough effect; an effect the other way counts as inactive or inconclusive;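 also: luminescence reports ADP formed as PFK phosphorylates fructose-6-phosphate with ATP; % is scaled to controls: 0 for no effect and ±100 for the full control effect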); conditions: T. brucei PFK, ADP-Glo luminescence; series mostly up to 51.4 µM
Method in brief: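 Compounds titrated; %activity normalized to 0x and 1x enzyme controls, curve-fitted. Readout: ADP-Glo luminescence after 45 min room-temperature reaction of 1.25 nM PFK, 0.1 mM ATP, 0.5 mM F6P, pH 8.0.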

[8] = qHTS profiling for inhibitors of Plasmodium falciparum proliferation (AID 504749; active = well fitted curve in the direction sought with a large enough effect; an effect the other way counts as inactive or inconclusive; also: nearly all actives have a fitted effect of over 60% in size; also: potency is read from the fitted curve at half-maximal effect;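 as to activity, negative = inhibition: 0% = DMSO vehicle and full inhibition = artemisinin control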); conditions: P. falciparum in erythrocytes, SYBR Green DNA, 72 h, at 28.7 µM (top of the series)
Method in brief: (§1)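 P. falciparum-infected erythrocytes (0.3% parasitemia, 2.5% hematocrit) incubated with compound 72 h at 37 C, 5% CO2. Parasite DNA detected by SYBR Green after lysis, overnight at room temperature; normalised to 0.29 uM artemisinin and DMSO.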

[9] = tested on: CP192; assay: as above; conditions: P. falciparum in erythrocytes, SYBR Green DNA, 72 h; series mostly up to 28.7 µM
Method in brief: as §1

[10] = tested on: CP203; assay: as above; conditions: P. falciparum in erythrocytes, SYBR Green DNA, 72 h; series mostly up to 28.7 µM
Method in brief: as §1

[11] = tested on: W2; assay: as above; conditions: P. falciparum in erythrocytes, SYBR Green DNA, 72 h; series mostly up to 28.7 µM
Method in brief: as §1

[12] = Stat Signaling Pathway (AID 446); conditions: ME-180 SIE beta-lactamase reporter, IL-6 stimulated, 5 h; at 7.69 µM (top of the series) unless noted
Method in brief: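 ME-180 SIE-bla cells; overnight plating; cpd + IL-6 40 pM, 5 h, 37 C; LiveBLAzer 2.5 h RT; 460/530 nm emission ratio. Normalized to 300 pM IL-6 and 125 nM JAK inhibitor controls.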

[13] = target: Glucocorticoid receptor (Homo sapiens) (UniProt P04150); assay: GR-GFP Redistribution (AID 450;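 active = compounds whose dose series gives a full or clear partial fitted curve of increased nuclear translocation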; also: potency is read from the fitted curve at half-maximal effect); conditions: U2OS GR-GFP nuclear translocation, laser cytometry, 2 h
[14] = target: Glucocorticoid receptor (Homo sapiens) (UniProt P04150); assay: GR-EFC Redistribution (AID 451; calls by dose curve; also: potency is read from the fitted curve at half-maximal effect); conditions: CHO-K1 GR-EFC translocation, beta-gal luminescence, 2 h
Method in brief: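 CHO-K1 cells expressing nuclear EA and GR-ED fragments of b-gal; compounds titrated up to 46 uM final, 2 h at 37 C. GR nuclear translocation read as complemented b-gal luminescence after 1 h RT detection.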

[15] = target: Cytochrome P450 3A4 (Homo sapiens) (UniProt P08684); assay: qHTS Assay for Activators of Cytochrome P450 3A4 (AID 885; active = well fitted curve in the direction sought with a large enough effect; an effect the other way counts as inactive or inconclusive; also: nearly all actives have a fitted effect of over 65% in size); conditions: recombinant CYP3A4, Luciferin-PPXE luminescence, 60 min; series mostly up to 11.4 µM
Method in brief: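 20nM CYP3A4 + 25uM Luciferin-PPXE (=KM), 200mM KPO4; cpd 10 min RT; NADPH regen, 60 min RT; stop w/ detection buffer, 20 min; luminescence. Normalized to 57 uM ketoconazole.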

[16] = target: Cytochrome P450 2D6 (Homo sapiens) (UniProt P10635); assay: qHTS Assay for Inhibitors and Substrates of Cytochrome P450 2D6 (AID 891; active = well fitted curve in the direction sought with a large enough effect; an effect the other way counts as inactive or inconclusive; also: potency is read from the fitted curve at half-maximal effect; nearly all actives have a fitted effect of over 60% in size); conditions: recombinant CYP2D6, luciferin-ME EGE luminescence; series mostly up to 11.4 µM
Method in brief: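 Human CYP2D6 (5 nM) with 30 uM Luciferin-ME EGE (at Km) in 100 mM KPO4, compound preincubated 10 min, then NADPH regeneration system for 60 min at room temperature. Luciferin read by luminescence; normalized to 1.43 uM quinidine.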

[17] = qHTS Assay for Identification of Small Molecule Agonists for Hypoxia Response Element Signaling Pathway (AID 914; active = well fitted activation curve with a large enough effect in the signal ratio, with a control signal flat, not every such curve was filed as active; the % refers to the signal ratio; also: % of control where 0% means no effect); conditions: ME-180 (cervical carcinoma) HRE-bla reporter, beta-lactamase ratio, CoCl2, 17 h; activation: hits give high values
Method in brief: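 HRE-bla ME-180 assay for agonist-like enhancement of an EC50 CoCl2 stimulus: 17 h at 37 degrees Celsius, CCF4 for 2.5 h, ratiometric 460/530 nm signal converted to %Activity and fitted to AC50.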

[18] = target: Cytochrome P450 2C19 (Homo sapiens) (UniProt P33261); assay: qHTS Assay for Inhibitors and Substrates of Cytochrome P450 2C19 (AID 899; active = well fitted curve in the direction sought with a large enough effect; an effect the other way counts as inactive or inconclusive; also: nearly all actives have a fitted effect of over 60% in size; also: potency is read from the fitted curve at half-maximal effect); conditions: recombinant CYP2C19, luciferin-H EGE luminescence; series mostly up to 11.4 µM
Method in brief: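 5 nM human CYP2C19 with 10uM Luciferin-H EGE (at KM) in 50mM KPO4, compound preincubated 10 min at 37C, then NADPH regeneration for 60 min at 37C. Luciferin read by luminescence after detection reagent; normalized to 57uM ketoconazole as full inhibition.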

[19] = target: Cytochrome P450 3A4 (Homo sapiens) (UniProt P08684); assay: qHTS Assay for Inhibitors and Substrates of Cytochrome P450 3A4 (AID 884; active = well fitted curve in the direction sought with a large enough effect; an effect the other way counts as inactive or inconclusive; also: potency is read from the fitted curve at half-maximal effect; nearly all actives have a fitted effect of over 50% in size); conditions: recombinant CYP3A4, Luciferin-PPXE luminescence; series mostly up to 57.1 µM
Method in brief: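 20 nM human CYP3A4 with 25 uM Luciferin-PPXE (at KM) in 200 mM KPO4, preincubated 10 min with compound; NADPH regeneration started a 60 min RT reaction. Luciferin detected by luminescence, normalized to 57 uM ketoconazole as full inhibition.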

Chain of 3',5'-cyclic-AMP phosphodiesterase 4B (Homo sapiens) (Q07343 whole entry, looked up): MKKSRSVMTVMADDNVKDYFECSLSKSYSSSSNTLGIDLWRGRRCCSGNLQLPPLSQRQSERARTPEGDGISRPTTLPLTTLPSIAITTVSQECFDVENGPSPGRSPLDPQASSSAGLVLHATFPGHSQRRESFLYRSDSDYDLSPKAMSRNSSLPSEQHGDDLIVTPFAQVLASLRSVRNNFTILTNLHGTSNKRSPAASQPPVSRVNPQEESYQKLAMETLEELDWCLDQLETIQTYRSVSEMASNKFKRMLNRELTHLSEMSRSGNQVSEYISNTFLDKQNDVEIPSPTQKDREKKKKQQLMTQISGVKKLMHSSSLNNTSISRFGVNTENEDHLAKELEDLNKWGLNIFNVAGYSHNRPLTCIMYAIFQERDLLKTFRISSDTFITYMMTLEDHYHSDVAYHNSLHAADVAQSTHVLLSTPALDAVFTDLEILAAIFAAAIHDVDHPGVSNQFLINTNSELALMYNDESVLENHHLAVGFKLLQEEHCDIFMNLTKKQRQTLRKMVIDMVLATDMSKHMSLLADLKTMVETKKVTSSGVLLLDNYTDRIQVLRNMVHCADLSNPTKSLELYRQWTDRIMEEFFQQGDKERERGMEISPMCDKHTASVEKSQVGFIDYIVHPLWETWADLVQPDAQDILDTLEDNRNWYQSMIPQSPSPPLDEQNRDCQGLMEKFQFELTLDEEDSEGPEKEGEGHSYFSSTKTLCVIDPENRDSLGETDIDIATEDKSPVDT
Chain of Glucocorticoid receptor (Homo sapiens) (P04150 whole entry, looked up, the tested form may be a part): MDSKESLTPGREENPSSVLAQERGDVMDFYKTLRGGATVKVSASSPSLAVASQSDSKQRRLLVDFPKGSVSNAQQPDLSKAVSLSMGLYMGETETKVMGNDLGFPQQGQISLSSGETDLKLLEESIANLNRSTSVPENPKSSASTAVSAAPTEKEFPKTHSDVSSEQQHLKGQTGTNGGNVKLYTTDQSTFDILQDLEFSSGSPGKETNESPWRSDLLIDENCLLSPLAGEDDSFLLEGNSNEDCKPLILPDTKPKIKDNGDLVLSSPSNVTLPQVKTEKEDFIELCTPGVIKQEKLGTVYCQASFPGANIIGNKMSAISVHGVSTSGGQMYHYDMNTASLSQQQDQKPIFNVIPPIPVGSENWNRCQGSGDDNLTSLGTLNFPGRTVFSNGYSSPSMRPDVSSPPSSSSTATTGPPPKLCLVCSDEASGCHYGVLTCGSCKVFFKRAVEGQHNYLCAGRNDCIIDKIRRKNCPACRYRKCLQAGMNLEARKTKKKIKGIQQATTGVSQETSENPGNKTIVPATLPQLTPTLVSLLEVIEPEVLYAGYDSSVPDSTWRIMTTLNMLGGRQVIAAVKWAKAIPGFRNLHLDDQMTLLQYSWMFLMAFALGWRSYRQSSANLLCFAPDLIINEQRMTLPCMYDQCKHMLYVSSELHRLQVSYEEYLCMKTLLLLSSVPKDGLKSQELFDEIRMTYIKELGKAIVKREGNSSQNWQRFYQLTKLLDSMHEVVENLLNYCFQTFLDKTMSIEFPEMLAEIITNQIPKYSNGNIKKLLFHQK
Chain of Lysosomal acid glucosylceramidase (Homo sapiens) (P04062 whole entry, looked up): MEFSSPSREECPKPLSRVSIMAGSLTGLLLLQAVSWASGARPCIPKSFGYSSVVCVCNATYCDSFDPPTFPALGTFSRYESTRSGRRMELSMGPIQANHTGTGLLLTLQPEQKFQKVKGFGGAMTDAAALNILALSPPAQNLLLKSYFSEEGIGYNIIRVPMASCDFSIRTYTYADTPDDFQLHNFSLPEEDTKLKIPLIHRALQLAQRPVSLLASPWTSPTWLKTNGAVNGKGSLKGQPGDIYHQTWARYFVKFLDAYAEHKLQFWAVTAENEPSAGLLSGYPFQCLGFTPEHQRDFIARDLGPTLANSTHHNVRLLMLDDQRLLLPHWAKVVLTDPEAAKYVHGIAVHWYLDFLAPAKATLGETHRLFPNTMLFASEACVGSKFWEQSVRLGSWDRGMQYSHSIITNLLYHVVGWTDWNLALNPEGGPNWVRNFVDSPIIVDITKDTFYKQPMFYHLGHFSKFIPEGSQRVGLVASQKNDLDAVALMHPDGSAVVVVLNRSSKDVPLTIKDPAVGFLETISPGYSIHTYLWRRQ
Chain of Cytochrome P450 3A4 (Homo sapiens) (P08684 whole entry, looked up): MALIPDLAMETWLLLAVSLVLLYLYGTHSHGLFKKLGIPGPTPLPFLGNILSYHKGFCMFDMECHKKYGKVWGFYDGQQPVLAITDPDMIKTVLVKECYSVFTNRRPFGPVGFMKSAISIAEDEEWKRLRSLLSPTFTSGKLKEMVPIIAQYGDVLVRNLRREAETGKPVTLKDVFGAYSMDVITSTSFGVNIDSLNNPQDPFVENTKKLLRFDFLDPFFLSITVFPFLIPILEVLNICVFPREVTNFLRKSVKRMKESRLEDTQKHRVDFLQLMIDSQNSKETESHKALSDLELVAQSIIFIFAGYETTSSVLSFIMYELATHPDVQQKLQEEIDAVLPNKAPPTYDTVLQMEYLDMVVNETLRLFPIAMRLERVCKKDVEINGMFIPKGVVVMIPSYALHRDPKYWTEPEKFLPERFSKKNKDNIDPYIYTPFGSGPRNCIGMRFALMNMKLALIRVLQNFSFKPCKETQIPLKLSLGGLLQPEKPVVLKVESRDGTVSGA
Chain of Cytochrome P450 1A2 (Homo sapiens) (P05177 whole entry, looked up): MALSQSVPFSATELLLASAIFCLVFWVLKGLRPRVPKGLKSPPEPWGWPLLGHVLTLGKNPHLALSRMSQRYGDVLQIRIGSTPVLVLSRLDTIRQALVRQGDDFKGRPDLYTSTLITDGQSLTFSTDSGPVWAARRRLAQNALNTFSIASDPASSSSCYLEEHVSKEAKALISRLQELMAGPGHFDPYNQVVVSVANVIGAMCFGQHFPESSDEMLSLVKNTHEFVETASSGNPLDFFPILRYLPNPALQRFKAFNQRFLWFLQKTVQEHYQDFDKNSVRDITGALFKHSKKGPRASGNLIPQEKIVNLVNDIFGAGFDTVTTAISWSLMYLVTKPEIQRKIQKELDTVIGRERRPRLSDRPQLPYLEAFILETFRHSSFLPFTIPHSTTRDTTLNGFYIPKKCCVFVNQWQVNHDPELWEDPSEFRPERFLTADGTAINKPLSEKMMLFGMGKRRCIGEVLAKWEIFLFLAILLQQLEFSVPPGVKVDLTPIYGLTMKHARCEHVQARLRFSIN
Chain of Cytochrome P450 2C19 (Homo sapiens) (P33261 whole entry, looked up): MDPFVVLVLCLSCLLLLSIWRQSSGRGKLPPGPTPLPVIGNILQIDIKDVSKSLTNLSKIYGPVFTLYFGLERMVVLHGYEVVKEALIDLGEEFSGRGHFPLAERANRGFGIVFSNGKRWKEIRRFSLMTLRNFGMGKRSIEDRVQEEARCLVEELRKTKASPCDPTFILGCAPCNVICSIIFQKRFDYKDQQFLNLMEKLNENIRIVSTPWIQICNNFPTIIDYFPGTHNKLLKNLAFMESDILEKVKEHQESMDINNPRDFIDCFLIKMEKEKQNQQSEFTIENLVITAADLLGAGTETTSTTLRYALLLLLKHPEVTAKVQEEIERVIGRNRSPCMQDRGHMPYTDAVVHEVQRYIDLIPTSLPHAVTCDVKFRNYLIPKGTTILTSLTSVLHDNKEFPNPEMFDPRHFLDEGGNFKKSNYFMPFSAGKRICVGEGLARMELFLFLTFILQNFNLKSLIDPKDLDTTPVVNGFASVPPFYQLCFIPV
Chain of ATP-dependent 6-phosphofructokinase (Trypanosoma brucei brucei) (O15648 whole entry, looked up): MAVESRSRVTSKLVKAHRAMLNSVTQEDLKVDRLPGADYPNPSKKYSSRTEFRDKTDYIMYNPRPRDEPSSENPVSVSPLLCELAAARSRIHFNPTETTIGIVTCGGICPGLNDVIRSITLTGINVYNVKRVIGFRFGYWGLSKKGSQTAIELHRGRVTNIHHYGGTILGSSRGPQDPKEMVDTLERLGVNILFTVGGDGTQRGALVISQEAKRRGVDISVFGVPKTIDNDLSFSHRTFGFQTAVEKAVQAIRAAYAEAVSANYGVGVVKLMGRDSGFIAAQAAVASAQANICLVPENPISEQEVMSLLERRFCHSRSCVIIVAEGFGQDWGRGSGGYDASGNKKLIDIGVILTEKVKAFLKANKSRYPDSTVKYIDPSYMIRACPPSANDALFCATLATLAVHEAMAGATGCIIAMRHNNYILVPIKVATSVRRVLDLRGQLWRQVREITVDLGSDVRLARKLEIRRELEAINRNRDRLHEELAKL
Chain of Cytochrome P450 2D6 (Homo sapiens) (P10635 whole entry, looked up): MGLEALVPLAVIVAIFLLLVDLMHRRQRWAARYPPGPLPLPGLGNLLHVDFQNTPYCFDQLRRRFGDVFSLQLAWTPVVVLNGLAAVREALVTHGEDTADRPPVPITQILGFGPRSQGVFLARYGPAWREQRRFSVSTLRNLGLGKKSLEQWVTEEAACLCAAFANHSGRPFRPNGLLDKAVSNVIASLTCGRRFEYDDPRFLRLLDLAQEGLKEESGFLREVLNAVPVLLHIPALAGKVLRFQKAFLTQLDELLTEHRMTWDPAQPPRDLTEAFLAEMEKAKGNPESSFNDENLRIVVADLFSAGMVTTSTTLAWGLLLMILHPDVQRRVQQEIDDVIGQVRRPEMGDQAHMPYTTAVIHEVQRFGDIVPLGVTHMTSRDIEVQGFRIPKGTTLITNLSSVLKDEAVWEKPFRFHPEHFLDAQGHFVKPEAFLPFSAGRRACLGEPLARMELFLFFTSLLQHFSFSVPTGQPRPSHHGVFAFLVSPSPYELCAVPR

O=C(O)[C@@H](O)[C@@H](O)[C@H](O)[C@H](O)CO
inactive: Potency [1] > 11.4 µM | activity change, negative = inhibition [2] -1.8% | activity change, negative = inhibition [3] -5.5% [at 2.29 µM] | activity change, negative = inhibition [4] 5.42% | Potency [5] | Potency [6] | outcome [7] | activity, negative = inhibition ([8]; parasite line B) -24% | Potency [9] | Potency [10]
active: Potency [11] 4.78 µM

O=C(Nc1cccc2cccnc12)[C@@H]1[C@@H](C(=O)O)[C@H]2CC[C@@H]1O2
inactive: Potency [1] > 11.4 µM | activity change, negative = inhibition [2] 6.33% | Potency [3] | activity, negative = inhibition [12] -11% | Potency [13] > 46 µM | Potency [14] > 9.22 µM | Potency [5] | Potency [6]

O=c1c2ccccc2sc2c(CO)ccc(NCCN3CCCCC3)c12
inactive: Potency [1] > 11.4 µM | activity change, negative = inhibition [2] -1.51% | activity change, negative = inhibition [4] 27.4% | Potency [14] > 9.22 µM | Potency [5] | Potency [6] | Potency [15]
active: Potency [3] 1.58 µM | Potency [16] 1.26 µM

NS(=O)(=O)c1cc2c(cc1Cl)N[C@H](Cc1ccccc1)NS2(=O)=O
inactive: Potency [1] > 11.4 µM | activity change, negative = inhibition [2] -4.23% | activity, negative = inhibition [12] 1.94% | Potency [13] > 46 µM | Potency [14] > 9.22 µM | Potency [5] | Potency [6] | activation [17] 4.65% | outcome [7] | activity, negative = inhibition ([8]; parasite line A) 6.22% | activity, negative = inhibition ([8]; parasite line B) -2.36% | Potency [9] | Potency [10] | Potency [11]
active: Potency [3] 3.16 µM

CC1=NN(c2ccc(S(=O)(=O)O)cc2)C(=O)/C1=C\c1ccc(Cl)cc1
inactive: Potency [1] > 11.4 µM | activity change, negative = inhibition [2] 3.84% | activity change, negative = inhibition [3] -8.9% [at 2.29 µM] | activity change, negative = inhibition [4] 7.84% | Potency [5] | Potency [6]

Cc1cc(C2(c3cc(C)c(O)c(C(=O)O)c3)OS(=O)(=O)c3ccccc32)cc(C(=O)O)c1O
inactive: Potency [1] > 11.4 µM | activity change, negative = inhibition [2] -7.31% | Potency [3] | activity change, negative = inhibition [4] -1.56% | Potency [13] > 46 µM | Potency [14] > 9.22 µM | Potency [5] | Potency [6] | activation [17] -3.84%

CC(C)C(=O)C(C)(C)CCc1ccccn1
inactive: Potency [1] > 11.4 µM | activity change, negative = inhibition [2] 27.3% | activity, negative = inhibition [12] 1.04% | Potency [13] > 46 µM | Potency [14] > 9.22 µM | Potency [5] | Potency [6]
active: Potency [3] 2.51 µM

S=C(CSc1ccccc1)Nc1cccc2ccccc12
active: Potency [3] 1.26 µM | Potency [18] 0.794 µM
inactive: Potency [1] > 11.4 µM | activity change, negative = inhibition [2] 8.58% | activity change, negative = inhibition [4] -12.1% | Potency [13] > 46 µM | Potency [14] > 9.22 µM | Potency [5] | Potency [15]

C/C(C[n+]1ccccc1)=N\N=C(N)N
inactive: Potency [1] > 11.4 µM | activity change, negative = inhibition [2] 1.19% | Potency [3] | activity change, negative = inhibition [4] -14.3% | Potency [13] > 46 µM | Potency [14] > 9.22 µM | Potency [5] | Potency [6] | activation [17] 3.43%

COCCn1c(=O)c(-c2ccccc2)nc2cnc(Nc3ccccc3)nc21
active: Potency [3] 5.01 µM
inactive: Potency [1] > 11.4 µM | activity change, negative = inhibition [2] -24.1% | activity change, negative = inhibition [4] 10.4% | Potency [13] > 9.22 µM | Potency [14] > 46 µM | Potency [5] | Potency [15]

C[C@@]12CCC(=O)C=C1CC[C@H]1[C@@H]2[C@@H](O)C[C@]2(C)[C@@H]1CC[C@@]2(O)C(=O)CO
inactive: Potency [1] > 11.4 µM | activity change, negative = inhibition [2] -10.2% | Potency [3] | activity change, negative = inhibition [4] 14% | Potency [5] | Potency [6] | Potency [18]

O=C(CSc1nc2ccccc2s1)c1sc2sc3ccccc3[n+]2c1O
inactive: Potency [1] > 11.4 µM | activity change, negative = inhibition [2] -9.47% | activity change, negative = inhibition [4] 6.64% | Potency [13] > 46 µM | Potency [5] | Potency [6] | activation [17] -16.9%
active: Potency [3] 5.01 µM

CN(C)CCC(=O)[C@@]1(O)CC[C@H]2[C@H]3CC=C4C[C@@H](O)CC[C@]4(C)[C@H]3CC[C@]21C
inactive: Potency [1] > 11.4 µM | activity change, negative = inhibition [2] 3.32% | Potency [3] | activity, negative = inhibition [12] -18.3% | Potency [13] > 46 µM | Potency [14] > 9.22 µM | Potency [5] | Potency [6]

C[C@@H]1c2ccccc2Cn2cc3c(c21)C(=O)c1cccc(OP(=O)(O)OCc2ccccc2)c1C3=O
inactive: Potency [1] > 11.4 µM | activity change, negative = inhibition [2] -3.62% | activity, negative = inhibition [12] -19.6% | Potency [13] > 46 µM | Potency [14] > 9.22 µM | Potency [5] | Potency [6]
active: Potency [3] 3.16 µM

Cn1c(Sc2ccc(-c3cccnc3)n2C)ccc1-c1cccnc1
inactive: Potency [1] > 11.4 µM | activity change, negative = inhibition [2] 1.8% | activity change, negative = inhibition [4] -29.9% | Potency [13] > 46 µM | Potency [14] > 9.22 µM | Potency [6] | Potency [15]
active: Potency [3] 0.398 µM | Potency [19] 0.631 µM
